High-throughput results (PubChem)
Compounds with a hit are over-represented: about 1.2% of the library has one in this group of screens.
MsrA inh: inhibits bovine methionine sulfoxide reductase A; purified bovine MsrA, absorbance read-out; inhibition, % at 15.5 µM; 0.75% of 360,000 active;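 note: 0% = vehicle wells with enzyme and 100% = reference inhibitor wells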
NPR1 activator: GC-A (human) enzyme activation; HEK293 GC-A cells, cGMP TR-FRET, EC30 ANP; 0% at EC30 ANP, 100% saturating ANP; activation, % at 10 µM; P16066; 0.14% of 370,000 active; in the data active = activation above about 40%
bovine MsrA act: activates bovine MsrA enzyme | purified bovine MsrA, absorbance read-out | activation, % at 10.6 µM | 0.3% of 360,000 active; in the data active = activation above about 7.5%;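 note: 0% = vehicle and 100% = reference activator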
NPR2 activator: GC-B (human) receptor activation. P20594. HEK293-GC-B cells, CNP EC30, cGMP TR-FRET; 0% at EC30 CNP, 100% saturating CNP. activation, % at 10 µM. 0.11% of 370,000 active. AID 1920062;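 active = activation at 10 µM reaching about 35% in either raw or pattern-adjusted values, limit read from the data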
MsrA conf: bovine MsrA inhibition, confirmed. 41% of 2,300 active. inhibition, % at 15.5 µM. shares compounds with MsrA inh. purified bovine MsrA, absorbance read-out;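 note: coupled to thioredoxin reductase with NADPH and selenocystamine and DMSO as substrate; 0% = vehicle only and 100% = full effect of reference inhibitor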
Starred values were filed as active, the others as inactive; x = no result given. Cut-off read from the data, not from the text of the source, unless noted: active = inhibition above about 4.5%; inactive = the rest.

SMILES | MsrA inh | NPR1 activator | bovine MsrA act | NPR2 activator | MsrA conf
Nc1ccc(C(=O)N/N=C/c2sc(N3CCOCC3)nc2-c2ccccc2)cc1 | 7.4* | -8.8 | -3.0 | -7.1 | 3.7
Cn1cc(/C=N/NC(=O)c2ccc(C#N)cc2F)c2ccccc21 | 3.1 | 0.7 | -3.4 | -2.4 | x
COCc1cn(-c2ccc3c(c2)[C@]2(CC(=O)N(C)C2c2ccccc2)C(=O)N3CC(C)C)nn1 (some centres not stated) | x | 0.3 | x | -1.8 | x
CCOC(=O)CC(=O)CSc1nc(-c2ccc3c(c2)OCO3)cc(C(F)(F)F)c1C#N | x | 19.8 | -0.6 | 20.9 | x
O=C(Cc1ccccc1)N1O[C@H]2C=C[C@@H]1C2 | -0.4 | 1.4 | x | -0.6 | x
NC(=O)CN1C(=O)C(O)(CC(=O)/C=C\c2ccc3c(c2)OCO3)c2ccccc21 (configuration not stated) | 4.8* | -0.7 | -4.8 | 1.5 | 4.2
COc1ccc(-c2nnc(SCC(=O)NN=Cc3c(O)ccc4ccccc34)n2-c2ccc(OC)cc2)cc1 | x | -2.4 | x | -8.1 | x
COc1ccc(Nc2nc3cc(C)ccc3cc2C#N)cc1 | 8.7* | 2.0 | -3.6 | -2.0 | 6.9*
O=C(/C=C/c1ccccc1)Nc1ccc2c(c1)OCCO2 | -0.9 | 2.7 | -1.2 | -2.2 | x
COc1cccc(C2=NCCc3cc4c(cc32)OCO4)c1OC | 1.7 | -3.1 | -12.9 | -2.4 | x
CC(C)CNC(=O)OCc1cn(Cc2cccc(F)c2)nn1 | x | 2.1 | x | 7.0 | x
COc1ccc(NC(=O)/C(=C/c2ccc3c(c2)OCO3)NC(C)=O)cc1 | 5.0* | 3.3 | -3.4 | 4.2 | 2.5
CCN(CC)c1ccc(NC(=O)CSc2nnc(SCc3ccc(Cl)cc3)s2)cc1 | x | -3.9 | x | -1.0 | x
Nc1[nH]c(C(=O)c2ccc(Br)cc2)c(-c2ccc(Cl)cc2)c1C(=O)NCCc1c[nH]c2ccccc12 | 0.3 | -7.2 | x | -4.7 | x
CC(C)C(=O)N1CCN(c2ccc([N+](=O)[O-])c(NC(C)c3ccccc3)c2)CC1 (configuration not stated) | 11.8* | -3.6 | -2.6 | -2.8 | 7.2*
O=C1c2ccccc2C(=O)C1c1ccc(O)cc1 | 4.9* | -31.8 | -4.7 | -16.5 | 2.5
Cn1cccc1/C=C(\C#N)c1ccccc1 | 3.8 | -5.4 | -3.7 | -4.1 | x
CCCC(=O)N1CCC(NS(=O)(=O)c2ccc3c(c2)CCN3C(C)=O)CC1 | x | 1.7 | x | 2.4 | x
CCN(CC)c1ccc(/C=N/NC(=O)c2cccc(S(=O)(=O)N3CCOCC3)c2)c(O)c1 | 4.0 | 5.9 | -3.4 | 1.8 | x
COCCCNc1oc(/C=C/c2ccccc2)nc1C#N | 5.9* | 3.2 | -4.8 | -7.9 | 4.1
CNc1nc2ccccc2n1/N=C/c1cccc(OC)c1OC | 1.7 | 14.8 | -2.6 | 33.6 | x
COc1cc(/C=N/N=C(\N)c2nonc2N)ccc1O | 5.5* | -5.4 | -5.7 | -2.6 | 4.5
CN(C)c1ccc(C=NCCC2(c3ccccc3)CCOC(C)(C)C2)cc1 (configuration not stated) | 2.7 | 3.3 | -10.9 | 1.9 | x
COc1ccc(C(=O)N/C(=C/c2cccs2)C(=O)NC(C)(C)C)cc1OC | 1.8 | 4.9 | -4.5 | 7.0 | x
O=C(CCl)NCCN1C(=O)S/C(=C\c2cccnc2)C1=O | 2.9 | x | -8.6 | x | x
SMILES | MsrA inh | NPR1 activator | bovine MsrA act | NPR2 activator | MsrA conf
Cn1cc(S(=O)(=O)N2CCCC2)cc1C(=O)NCc1ccccc1Cl | -1.0 | -1.1 | -8.8 | 2.3 | x
CCCn1cnc2scc(-c3ccc(C)c(C)c3)c2c1=O | 8.6* | -0.5 | -3.9 | 9.9 | 6.5*
COc1ccccc1/C=N/NC(=O)c1ccc(=O)n(C)c1 | 3.5 | -1.3 | -9.5 | -0.4 | x
CCOC(=O)C1CCCN(C(=O)c2cnn3c(C(F)(F)F)cc(-c4ccccc4)nc23)C1 (configuration not stated) | 5.3* | -8.0 | -1.5 | -5.4 | 2.6
Cc1ccc(C2NC(=O)c3n[nH]c(C)c32)cc1 (configuration not stated) | 0.7 | -3.0 | x | 3.0 | x
CN1CCc2c(sc3c2C(=O)NC(c2ccco2)N3)C1 (configuration not stated) | 3.1 | 1.9 | -3.4 | 4.3 | x
N/C(=N\N=C\c1cccc(O)c1)c1nonc1N | 6.0* | -2.8 | -2.4 | -1.5 | 3.5
COc1ccc(/C=C2\Sc3ccc(C(=O)N4CCCC4)cc3N(C)C2=O)cc1OC | x | x | -10.1 | x | x
COc1nccnc1NS(=O)(=O)c1ccc(N/C=C2\CCCCC2=O)cc1 | 5.3* | 1.1 | -3.4 | 3.7 | 4.6*
Cc1ccccc1CS(=O)(=O)Cc1ccc(C(=O)Nc2ccc(F)cc2)o1 | x | -1.8 | x | 5.4 | x
CCc1ccc2[nH]c(=O)c(C(c3nnnn3CCOC)N3CCN(c4ccc(F)cc4)CC3)cc2c1 (configuration not stated) | 0.6 | 2.2 | -5.4 | 9.4 | x
O=C(O)CC1S/C(=N/N=C/C=C/c2ccccc2)NC1=O (configuration not stated) | 9.2* | 2.0 | -10.9 | -0.1 | 7.8*
CCc1occc(=O)c1Oc1cc(NN2CCCCC2)c([N+](=O)[O-])cc1[N+](=O)[O-] | 13.4* | -2.4 | -4.1 | 6.2 | 9.0*
COCc1c(C(=O)N/N=C/c2ccc(C)o2)nnn1-c1nonc1N | 6.6* | 6.7 | -1.0 | 2.7 | 4.5
O=C(N/N=C\c1cn(-c2ccccc2)nc1-c1ccccc1)c1ccc(Br)o1 | 6.4* | -3.8 | -10.9 | 2.6 | 2.5
CCn1c2ccccc2c2cc(C=Nn3c(-c4ccccc4C)n[nH]c3=S)ccc21 | x | 0.1 | x | -6.7 | x
CCC(=O)/C=C1/Sc2ccc(OC)cc2N1CC | 4.7* | 1.7 | -2.9 | 0.5 | 3.0
CCOC(=O)C(=CNc1cccc(N)n1)C(=O)OCC | 6.5* | 3.4 | -3.6 | 3.5 | 4.8*
CCOC(=O)C1=C(C)NC(C)=C(C(=O)OCC)C1C(=O)OCC(=O)NC | 11.2* | -0.5 | -4.6 | 3.1 | 3.6
CC(/C=C/c1ccc2c(c1)OCO2)=N\NC(=O)C(O)c1ccccc1 (configuration not stated) | 4.9* | -12.8 | -5.0 | 1.4 | 5.0*
CCC(C#Cc1ccccc1)NCc1ccc(OC)cc1OC (configuration not stated) | x | -22.9 | x | -27.4 | x
COCCNC(=S)N(CCCO)Cc1cc2cc3c(cc2[nH]c1=O)OCCO3 | 1.0 | -0.8 | 5.1 | 3.9 | x
CC(C)c1ccc(NC(=O)O[C@H]2CC[C@@]34CCCN3C(=O)CCC[C@H]4[C@H]2C)cc1 | x | -1.9 | x | -3.6 | x
O=C(Nc1ccccc1F)C(=Cc1sc(N2CCOCC2)nc1-c1ccccc1)C(=O)Nc1ccccc1F | 4.8* | 0.3 | -5.9 | 5.0 | 4.4
COc1ccc2c(c1)c(C(=O)N/N=C/c1ccc(O)c(O)c1)c(C)n2C | 5.5* | -2.4 | -9.9 | -5.3 | 4.5
NS(=O)(=O)c1ccc(-c2ccc(/C=C3\NC(=S)NC3=O)o2)cc1 | 1.6 | -1.5 | -2.7 | 5.0 | x
CCn1ncc([N+](=O)[O-])c1C(=O)Nc1c(C)cccc1C | 14.0* | 2.2 | -3.6 | 3.8 | 6.7*
O=C(CCN1C(=O)S/C(=C/c2ccccc2)C1=O)Nc1ccc(O)c(C(=O)O)c1 | 6.5* | 7.3 | -0.4 | -6.0 | 3.8
Nc1ccc(C(=O)N/N=C\C=C\c2cccc([N+](=O)[O-])c2)cc1 | 9.9* | 16.5 | -9.8 | -6.1 | 6.8*
